Active and inactive are the calls of the source. Calls follow the shape of the dose curve; as a rule, active = well fitted inhibition curve with a large enough effect; inactive = flat fitted curve, though single readings scatter.
Target: Dual specificity tyrosine-phosphorylation-regulated kinase 1A (Homo sapiens) (UniProt Q13627)
Assay: Reaction Biology data for inhibitors of DYRK1A: Probe SAR
Settings: Reaction Biology DYRK1A kinase assay, 10 uM ATP; series mostly up to 10 µM
Excerpt: Alternative splicing of pre-mRNAs plays a major role in the regulation of eukaryotic gene expression. Alternative splicing is now thought to be one of the primary reasons for the complexity of higher organisms leading to an average of three protein isoforms per gene. Aberrant splicing can lead to a number of diseases and is known to play a role in rare genetic diseases such as progeria syndrome. Hutchinson-Gilford Progeria Syndrome (HGPS) is a pediatric premature aging disease caused by a spontaneous mutation in the lamin A/C (LMNA) gene due to a single point mutation in the lamin A gene effecting 1 in 4 million people. To identify both specific splicing modulators of the lamin A gene as well as general splicing modulators, a cell-based HTS assay was developed using a minigene reporter system (AIDs, 1459 & 1487). […] This AID summarizes the characterization of lead compounds in Dyrk1a. NIH Molecular Libraries Probe Production Centers Network [MLPCN] NIH Chemical Genomics Center [NCGC] MLPCN Grant: MH084827 Assay Submitter (PI): Tom Misteli
Compound IC50s were determined at Reaction Biology (http://www.reactionbiology.com) with ten concentration points starting at 10 uM in the assay using a 3-fold dilution series. The control compound staurosporine was also tested in the 10-dose IC50 mode with the same 3-fold serial dilution, again starting at 10 uM. All kinase reactions were performed using 10 uM ATP in the assay. 100% activity was taken from kinase reactions with DMSO alone (the vehicle used for compound stock solutions).

| SMILES | Potency |
| --- | --- |
| Clc1ccc(CNc2nccc(-c3ccc4c(c3)OCO4)n2)cc1Cl | 26.3 nM (active) |
| Clc1ccc(CNc2ncncc2-c2ccc3c(c2)OCO3)cc1 | 4580 nM (active) |
| FC(F)(F)c1cc(Br)cc(Nc2nccc(-c3ccc4c(c3)OCO4)n2)c1 | 107 nM (active) |
| O=[N+]([O-])c1cc(Nc2nccc(-c3ccc4c(c3)OCO4)n2)cc(C(F)(F)F)c1 | 24.1 nM (active) |
| Cc1nc(CN(C)c2ncnc3ccc(-c4ccc5c(c4)OCO5)cc23)cs1 | 5.2 nM (active) |
| Clc1ccc(CNc2ccnc(-c3ccc4[nH]ncc4c3)n2)cc1Cl | 2350 nM (active) |
| Clc1ccc(CNc2ccnc(-c3ccc4c(c3)OCO4)n2)cc1Cl | inactive |
| COc1ccc(-c2ccnc(NCc3ccc(Cl)c(Cl)c3)n2)cc1OC | inactive |
| Clc1ccc(CNc2nccc(-c3ccc4cn[nH]c4c3)n2)cc1Cl | 169 nM (active) |
| Clc1ccc(CNc2nccc(-c3ccc4c(c3)OCCO4)n2)cc1Cl | 18.2 nM (active) |
| Cc1c(-c2ccnc(NCc3ccc(Cl)cc3)n2)sc(=O)n1C | 62.9 nM (active) |
| Cc1nc(CNc2ncnc3ccc(-c4ccc5c(c4)OCO5)cc23)cs1 | 33.3 nM (active) |
| Clc1ccc(CNc2nccc(-c3ccc4[nH]ncc4c3)n2)cc1Cl | 128 nM (active) |
| c1cncc(CNc2nccc(-c3ccc4c(c3)OCO4)n2)c1 | 7.1 nM (active) |
| Clc1cc(Cl)cc(CNc2ncncc2-c2ccc3c(c2)OCO3)c1 | 282 nM (active) |
| Clc1ccc(CNc2ncncc2-c2ccc3c(c2)OCO3)cc1Cl | 3450 nM (active) |

| SMILES | Potency |
| --- | --- |
| COc1cccc(-c2ccnc(NCc3ccc(Cl)cc3)n2)c1 | 6360 nM (active) |
| COc1ccc(-c2ccnc(NCc3ccc(Cl)cc3)n2)cc1 | 558 nM (active) |
| c1nc(NCC2CCCO2)c2cc(-c3ccc4c(c3)OCO4)ccc2n1 (configuration not stated) | 24.3 nM (active) |
| c1cncc(CNc2nccc(-c3ccc4[nH]ncc4c3)n2)c1 | 60.8 nM (active) |
| c1cc(-c2ccc3c(c2)OCO3)nc(Nc2ccc3c(c2)OCO3)n1 | 24.9 nM (active) |
| COc1cccc(-c2ccnc(NCc3ccc(Cl)c(Cl)c3)n2)c1 | 4650 nM (active) |
| Cc1c(-c2ccnc(NCc3cccnc3)n2)sc(=O)n1C | 29.3 nM (active) |
| FC(F)(F)c1cccc(Nc2nccc(-c3ccc4c(c3)OCO4)n2)c1 | 10.4 nM (active) |
| COc1ccc(-c2ccnc(NCc3ccc(Cl)c(Cl)c3)n2)cc1 | 203 nM (active) |
| Brc1cc(Br)cc(CNc2nccc(-c3ccc4c(c3)OCO4)n2)c1 | 10.7 nM (active) |
| Clc1ccc(Nc2nccc(-c3ccc4c(c3)OCO4)n2)cc1 | 273 nM (active) |
| c1cncc(CNc2ccnc(-c3ccc4cn[nH]c4c3)n2)c1 | 1430 nM (active) |
| c1cncc(CNc2ncncc2-c2ccc3c(c2)OCO3)c1 | inactive |
| c1cncc(CNc2ccnc(-c3ccc4[nH]ncc4c3)n2)c1 | 349 nM (active) |
| Brc1ccc(CNc2nccc(-c3ccc4c(c3)OCO4)n2)cc1Br | 79.3 nM (active) |
| Cc1nc(CN(C)c2ncnc3ccc(-c4ccc5[nH]ncc5c4)cc23)cs1 | 64.1 nM (active) |

From PubChem BioAssay AID624045 (National Center for Advancing Translational Sciences (NCATS), 2012)
